Key:
Assay in all cases: log2 ratio of Biotin-Ahx-Ub-VS probe labelling (fragment/DMSO); higher = less target engagement (more negative = stronger competition), active = hit call of the paper (q ≤ 0.05, log2 ratio ≤ -1)
Settings in all cases: compound concentration: 200 uM; treatment time: 3 h
[1] = target: T1, USP42 (UniProt Q9H9J4)
T1 sequence (whole entry): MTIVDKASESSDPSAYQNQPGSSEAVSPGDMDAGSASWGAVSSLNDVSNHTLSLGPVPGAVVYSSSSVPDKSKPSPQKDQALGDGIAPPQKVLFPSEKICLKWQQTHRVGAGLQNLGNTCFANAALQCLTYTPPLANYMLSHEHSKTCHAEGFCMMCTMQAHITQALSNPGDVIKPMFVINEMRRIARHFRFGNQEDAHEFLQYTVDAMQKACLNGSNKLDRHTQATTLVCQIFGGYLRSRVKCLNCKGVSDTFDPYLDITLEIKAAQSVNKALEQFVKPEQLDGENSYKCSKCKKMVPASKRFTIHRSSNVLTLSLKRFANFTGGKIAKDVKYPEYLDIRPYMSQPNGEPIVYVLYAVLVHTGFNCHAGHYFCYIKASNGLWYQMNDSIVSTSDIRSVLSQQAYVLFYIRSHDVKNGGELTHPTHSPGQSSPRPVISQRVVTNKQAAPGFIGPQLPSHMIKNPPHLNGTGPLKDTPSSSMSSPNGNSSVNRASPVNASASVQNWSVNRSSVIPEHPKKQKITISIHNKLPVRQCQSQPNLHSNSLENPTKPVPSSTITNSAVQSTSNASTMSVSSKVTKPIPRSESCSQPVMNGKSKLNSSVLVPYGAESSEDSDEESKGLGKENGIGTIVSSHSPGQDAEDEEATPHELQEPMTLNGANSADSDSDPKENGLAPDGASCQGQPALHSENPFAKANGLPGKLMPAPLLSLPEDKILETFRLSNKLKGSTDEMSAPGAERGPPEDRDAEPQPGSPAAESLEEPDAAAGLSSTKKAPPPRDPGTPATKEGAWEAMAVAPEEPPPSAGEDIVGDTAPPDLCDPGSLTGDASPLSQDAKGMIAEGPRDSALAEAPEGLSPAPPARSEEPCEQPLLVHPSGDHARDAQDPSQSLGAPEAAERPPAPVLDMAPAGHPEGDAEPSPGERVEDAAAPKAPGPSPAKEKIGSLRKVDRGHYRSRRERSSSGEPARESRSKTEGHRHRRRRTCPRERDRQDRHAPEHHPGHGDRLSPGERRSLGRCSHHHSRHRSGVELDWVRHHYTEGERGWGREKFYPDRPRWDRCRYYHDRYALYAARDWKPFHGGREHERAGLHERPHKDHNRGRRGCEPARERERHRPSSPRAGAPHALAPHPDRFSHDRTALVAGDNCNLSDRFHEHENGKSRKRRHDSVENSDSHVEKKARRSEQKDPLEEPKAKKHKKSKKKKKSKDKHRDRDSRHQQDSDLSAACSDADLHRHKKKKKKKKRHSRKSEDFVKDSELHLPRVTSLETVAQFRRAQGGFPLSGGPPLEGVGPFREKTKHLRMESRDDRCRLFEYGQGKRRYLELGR
In short: (§1)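 HEK293T lysate (495 µg per sample, in Tris/CHAPS/IGEPAL buffer with protease inhibitors) was exposed in triplicate for 3 h to fragment at 200 µM or to vehicle, then to Biotin-Ahx-Ub-VS at 0.5 µM final for 1 h. Labelled DUBs were enriched on NeutrAvidin, digested with LysC and trypsin, and analysed by diaPASEF LC-MS/MS. Spectronaut label-free quantities were normalised to the global median, and values are average log2 ratios of fragment over vehicle from an unpaired t-test. Only proteins with ≥2 unique peptides were used.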

[2] = target: USP46 (UniProt P62068)
Chain of USP46 (P62068 whole entry): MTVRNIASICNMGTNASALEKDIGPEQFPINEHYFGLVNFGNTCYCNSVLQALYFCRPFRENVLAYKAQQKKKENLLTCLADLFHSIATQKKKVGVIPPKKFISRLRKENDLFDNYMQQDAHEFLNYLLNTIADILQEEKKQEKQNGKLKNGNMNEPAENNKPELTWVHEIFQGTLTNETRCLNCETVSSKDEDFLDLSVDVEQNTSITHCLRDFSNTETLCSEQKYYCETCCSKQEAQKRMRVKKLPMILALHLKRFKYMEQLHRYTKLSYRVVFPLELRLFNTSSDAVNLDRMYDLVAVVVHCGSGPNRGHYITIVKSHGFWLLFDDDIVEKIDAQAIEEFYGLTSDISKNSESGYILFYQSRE
In short: as §1

[3] = target: T2, USP47 (UniProt Q96K76)
T2 sequence (whole entry): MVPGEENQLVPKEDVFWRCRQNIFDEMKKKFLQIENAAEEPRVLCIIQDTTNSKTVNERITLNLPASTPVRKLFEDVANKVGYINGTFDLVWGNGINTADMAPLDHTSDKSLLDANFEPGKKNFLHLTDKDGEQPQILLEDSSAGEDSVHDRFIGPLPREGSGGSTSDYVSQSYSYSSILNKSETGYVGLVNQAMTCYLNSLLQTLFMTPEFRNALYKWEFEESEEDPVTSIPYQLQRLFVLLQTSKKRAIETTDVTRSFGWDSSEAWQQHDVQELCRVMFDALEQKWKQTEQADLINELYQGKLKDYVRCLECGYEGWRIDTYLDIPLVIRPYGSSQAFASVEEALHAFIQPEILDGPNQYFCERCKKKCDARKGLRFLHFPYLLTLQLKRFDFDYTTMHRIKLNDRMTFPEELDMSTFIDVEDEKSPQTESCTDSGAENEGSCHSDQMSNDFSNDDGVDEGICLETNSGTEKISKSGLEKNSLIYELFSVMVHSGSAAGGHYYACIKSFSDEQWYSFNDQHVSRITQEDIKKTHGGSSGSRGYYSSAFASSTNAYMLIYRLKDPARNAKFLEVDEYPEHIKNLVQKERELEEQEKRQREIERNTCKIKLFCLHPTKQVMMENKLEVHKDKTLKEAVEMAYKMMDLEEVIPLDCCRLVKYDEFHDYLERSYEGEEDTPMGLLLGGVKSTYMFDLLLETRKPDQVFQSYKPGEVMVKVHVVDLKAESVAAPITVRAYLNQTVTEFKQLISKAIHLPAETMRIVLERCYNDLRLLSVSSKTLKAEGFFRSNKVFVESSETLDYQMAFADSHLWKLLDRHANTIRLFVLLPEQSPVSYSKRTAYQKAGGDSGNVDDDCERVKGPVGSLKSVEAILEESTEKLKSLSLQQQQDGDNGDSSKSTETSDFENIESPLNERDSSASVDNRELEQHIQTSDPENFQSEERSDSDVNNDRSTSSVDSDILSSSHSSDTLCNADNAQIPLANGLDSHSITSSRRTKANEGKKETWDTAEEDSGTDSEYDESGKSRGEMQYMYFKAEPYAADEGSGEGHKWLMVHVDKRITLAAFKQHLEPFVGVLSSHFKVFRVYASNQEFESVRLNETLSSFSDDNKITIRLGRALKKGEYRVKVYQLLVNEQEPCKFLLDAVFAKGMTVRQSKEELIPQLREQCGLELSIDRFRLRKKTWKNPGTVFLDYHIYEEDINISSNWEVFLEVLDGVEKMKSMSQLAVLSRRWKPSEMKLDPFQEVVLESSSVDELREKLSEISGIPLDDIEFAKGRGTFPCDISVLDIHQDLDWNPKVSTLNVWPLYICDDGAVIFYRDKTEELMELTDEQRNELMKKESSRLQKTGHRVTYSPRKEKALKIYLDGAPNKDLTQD
In short: as §1

[4] = target: T3, USP48 (UniProt Q86UV5)
T3 sequence (whole entry): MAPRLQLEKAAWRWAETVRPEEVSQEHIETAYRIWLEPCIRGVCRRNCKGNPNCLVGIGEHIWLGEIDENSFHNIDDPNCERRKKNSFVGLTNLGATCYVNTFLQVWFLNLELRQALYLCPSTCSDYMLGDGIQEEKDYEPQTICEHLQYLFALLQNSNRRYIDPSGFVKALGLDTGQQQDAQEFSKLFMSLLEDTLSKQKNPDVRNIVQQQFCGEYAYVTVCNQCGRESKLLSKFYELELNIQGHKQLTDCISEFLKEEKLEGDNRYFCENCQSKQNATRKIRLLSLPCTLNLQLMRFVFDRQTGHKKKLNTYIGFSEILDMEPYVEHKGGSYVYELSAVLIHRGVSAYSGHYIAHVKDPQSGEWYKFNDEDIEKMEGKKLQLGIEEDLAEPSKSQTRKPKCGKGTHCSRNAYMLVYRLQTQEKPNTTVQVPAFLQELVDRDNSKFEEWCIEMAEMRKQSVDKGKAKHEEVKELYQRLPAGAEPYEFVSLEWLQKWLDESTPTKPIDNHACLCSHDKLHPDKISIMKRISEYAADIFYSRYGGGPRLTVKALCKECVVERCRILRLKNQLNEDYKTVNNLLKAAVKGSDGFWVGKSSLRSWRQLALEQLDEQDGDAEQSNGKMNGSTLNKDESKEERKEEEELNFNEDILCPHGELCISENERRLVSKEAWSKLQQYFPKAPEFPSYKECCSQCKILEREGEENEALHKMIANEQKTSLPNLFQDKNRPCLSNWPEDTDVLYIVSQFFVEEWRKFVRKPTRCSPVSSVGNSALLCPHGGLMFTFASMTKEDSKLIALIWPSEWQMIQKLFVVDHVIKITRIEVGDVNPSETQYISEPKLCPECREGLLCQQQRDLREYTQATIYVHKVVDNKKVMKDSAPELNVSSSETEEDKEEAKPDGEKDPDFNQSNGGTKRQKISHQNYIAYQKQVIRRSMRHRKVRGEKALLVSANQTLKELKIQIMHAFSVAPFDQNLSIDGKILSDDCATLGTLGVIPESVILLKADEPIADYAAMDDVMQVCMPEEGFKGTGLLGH
In short: as §1

[5] = target: T4, USP5 (UniProt P45974)
T4 sequence (whole entry): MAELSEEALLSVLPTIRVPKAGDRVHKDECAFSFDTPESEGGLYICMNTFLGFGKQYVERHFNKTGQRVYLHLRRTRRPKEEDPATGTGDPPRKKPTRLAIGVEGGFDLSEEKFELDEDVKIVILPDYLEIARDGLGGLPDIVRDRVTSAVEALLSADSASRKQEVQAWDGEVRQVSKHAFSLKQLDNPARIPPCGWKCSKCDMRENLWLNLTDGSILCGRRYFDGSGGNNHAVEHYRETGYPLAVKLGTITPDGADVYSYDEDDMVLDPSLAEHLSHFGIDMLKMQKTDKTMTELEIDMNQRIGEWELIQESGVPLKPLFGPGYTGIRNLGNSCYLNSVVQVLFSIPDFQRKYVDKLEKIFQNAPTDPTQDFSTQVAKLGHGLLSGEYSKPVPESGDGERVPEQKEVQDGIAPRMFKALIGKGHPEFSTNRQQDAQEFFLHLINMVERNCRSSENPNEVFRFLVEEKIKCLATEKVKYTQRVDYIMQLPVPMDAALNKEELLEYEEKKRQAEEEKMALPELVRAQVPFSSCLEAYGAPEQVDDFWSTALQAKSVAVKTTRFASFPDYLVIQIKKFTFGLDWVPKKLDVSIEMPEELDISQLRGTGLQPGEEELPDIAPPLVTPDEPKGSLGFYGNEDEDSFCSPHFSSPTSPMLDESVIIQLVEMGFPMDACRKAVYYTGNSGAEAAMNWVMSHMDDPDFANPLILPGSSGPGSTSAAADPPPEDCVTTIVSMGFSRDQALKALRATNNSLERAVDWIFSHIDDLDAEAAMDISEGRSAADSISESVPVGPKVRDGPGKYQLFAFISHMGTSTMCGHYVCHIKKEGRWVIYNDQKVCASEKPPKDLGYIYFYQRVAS
In short: as §1

[6] = target: USP54 (UniProt Q70EL1)
Chain of USP54 (Q70EL1 whole entry): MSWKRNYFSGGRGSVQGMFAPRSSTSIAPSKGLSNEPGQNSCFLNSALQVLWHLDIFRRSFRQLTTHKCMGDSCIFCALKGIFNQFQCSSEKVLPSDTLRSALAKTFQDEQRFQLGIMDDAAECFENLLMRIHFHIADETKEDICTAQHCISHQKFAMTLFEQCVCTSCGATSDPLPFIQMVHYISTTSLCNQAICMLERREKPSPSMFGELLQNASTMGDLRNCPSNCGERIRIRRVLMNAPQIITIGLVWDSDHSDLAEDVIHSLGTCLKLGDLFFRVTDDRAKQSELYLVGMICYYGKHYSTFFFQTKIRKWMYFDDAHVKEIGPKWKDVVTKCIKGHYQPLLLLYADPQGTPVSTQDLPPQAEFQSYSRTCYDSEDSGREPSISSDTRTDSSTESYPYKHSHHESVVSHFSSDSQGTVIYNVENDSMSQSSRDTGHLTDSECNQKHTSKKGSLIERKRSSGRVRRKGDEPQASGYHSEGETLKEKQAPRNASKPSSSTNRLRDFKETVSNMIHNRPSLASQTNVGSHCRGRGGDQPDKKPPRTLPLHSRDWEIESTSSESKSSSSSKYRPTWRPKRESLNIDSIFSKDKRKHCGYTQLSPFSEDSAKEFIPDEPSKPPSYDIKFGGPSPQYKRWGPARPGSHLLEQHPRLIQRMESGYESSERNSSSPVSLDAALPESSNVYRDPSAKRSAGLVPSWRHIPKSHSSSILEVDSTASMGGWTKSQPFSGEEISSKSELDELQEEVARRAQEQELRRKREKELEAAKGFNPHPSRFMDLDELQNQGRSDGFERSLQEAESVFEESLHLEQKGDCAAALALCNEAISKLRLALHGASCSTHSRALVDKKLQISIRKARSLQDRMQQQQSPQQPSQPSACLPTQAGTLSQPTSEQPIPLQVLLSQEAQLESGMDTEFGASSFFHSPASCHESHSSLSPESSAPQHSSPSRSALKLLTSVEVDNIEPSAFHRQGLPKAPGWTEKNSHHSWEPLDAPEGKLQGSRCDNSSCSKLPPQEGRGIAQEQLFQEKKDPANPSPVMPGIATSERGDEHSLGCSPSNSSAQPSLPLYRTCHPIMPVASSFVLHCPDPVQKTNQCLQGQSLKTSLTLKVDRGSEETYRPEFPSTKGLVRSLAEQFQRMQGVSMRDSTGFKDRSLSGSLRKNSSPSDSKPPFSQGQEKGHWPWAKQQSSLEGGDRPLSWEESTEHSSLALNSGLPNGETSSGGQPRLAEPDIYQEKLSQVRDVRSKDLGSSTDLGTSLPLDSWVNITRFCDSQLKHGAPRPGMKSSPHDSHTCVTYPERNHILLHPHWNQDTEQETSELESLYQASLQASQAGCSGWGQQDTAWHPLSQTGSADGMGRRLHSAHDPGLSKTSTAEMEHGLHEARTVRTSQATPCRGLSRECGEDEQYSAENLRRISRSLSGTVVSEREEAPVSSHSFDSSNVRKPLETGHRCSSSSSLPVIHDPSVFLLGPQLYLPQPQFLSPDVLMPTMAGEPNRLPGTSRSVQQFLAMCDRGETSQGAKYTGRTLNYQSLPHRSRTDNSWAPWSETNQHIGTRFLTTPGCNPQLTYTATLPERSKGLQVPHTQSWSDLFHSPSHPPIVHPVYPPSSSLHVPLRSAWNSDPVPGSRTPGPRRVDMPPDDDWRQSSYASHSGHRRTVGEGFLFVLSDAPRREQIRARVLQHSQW
In short: as §1

[7] = target: USP7 (UniProt Q93009)
Chain of USP7 (Q93009 whole entry, looked up): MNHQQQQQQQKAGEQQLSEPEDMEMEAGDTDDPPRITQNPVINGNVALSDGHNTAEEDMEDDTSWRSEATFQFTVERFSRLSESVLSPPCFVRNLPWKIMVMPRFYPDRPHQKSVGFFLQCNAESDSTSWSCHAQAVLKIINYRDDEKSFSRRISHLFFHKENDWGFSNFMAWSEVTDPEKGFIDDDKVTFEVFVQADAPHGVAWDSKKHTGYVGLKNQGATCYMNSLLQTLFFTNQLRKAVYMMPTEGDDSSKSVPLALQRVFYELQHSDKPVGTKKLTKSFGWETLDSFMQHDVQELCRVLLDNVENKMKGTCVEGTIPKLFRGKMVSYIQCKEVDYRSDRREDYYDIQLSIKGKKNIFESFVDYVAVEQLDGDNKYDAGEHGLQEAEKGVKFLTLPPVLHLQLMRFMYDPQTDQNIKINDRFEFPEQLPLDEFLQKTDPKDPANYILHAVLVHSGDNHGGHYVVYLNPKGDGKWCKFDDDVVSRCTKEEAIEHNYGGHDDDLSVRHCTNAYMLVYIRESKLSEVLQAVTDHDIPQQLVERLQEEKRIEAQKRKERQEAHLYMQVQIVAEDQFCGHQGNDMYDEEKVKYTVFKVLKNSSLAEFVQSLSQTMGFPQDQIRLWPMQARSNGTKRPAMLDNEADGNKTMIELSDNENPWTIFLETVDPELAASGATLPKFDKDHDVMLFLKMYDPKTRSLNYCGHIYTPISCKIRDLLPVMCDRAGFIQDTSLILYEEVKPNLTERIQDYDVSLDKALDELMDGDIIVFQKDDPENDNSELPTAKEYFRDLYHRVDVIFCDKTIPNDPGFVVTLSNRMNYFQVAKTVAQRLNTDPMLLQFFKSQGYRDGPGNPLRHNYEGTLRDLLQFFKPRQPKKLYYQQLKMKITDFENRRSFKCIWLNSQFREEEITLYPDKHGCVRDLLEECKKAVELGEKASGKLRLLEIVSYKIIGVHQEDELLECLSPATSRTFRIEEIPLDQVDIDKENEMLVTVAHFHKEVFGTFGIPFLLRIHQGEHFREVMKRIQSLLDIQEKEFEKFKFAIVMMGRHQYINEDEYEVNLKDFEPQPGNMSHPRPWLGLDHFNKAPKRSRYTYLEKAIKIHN
In short: as §1

[8] = target: T5, USP8 (UniProt P40818)
T5 sequence (whole entry): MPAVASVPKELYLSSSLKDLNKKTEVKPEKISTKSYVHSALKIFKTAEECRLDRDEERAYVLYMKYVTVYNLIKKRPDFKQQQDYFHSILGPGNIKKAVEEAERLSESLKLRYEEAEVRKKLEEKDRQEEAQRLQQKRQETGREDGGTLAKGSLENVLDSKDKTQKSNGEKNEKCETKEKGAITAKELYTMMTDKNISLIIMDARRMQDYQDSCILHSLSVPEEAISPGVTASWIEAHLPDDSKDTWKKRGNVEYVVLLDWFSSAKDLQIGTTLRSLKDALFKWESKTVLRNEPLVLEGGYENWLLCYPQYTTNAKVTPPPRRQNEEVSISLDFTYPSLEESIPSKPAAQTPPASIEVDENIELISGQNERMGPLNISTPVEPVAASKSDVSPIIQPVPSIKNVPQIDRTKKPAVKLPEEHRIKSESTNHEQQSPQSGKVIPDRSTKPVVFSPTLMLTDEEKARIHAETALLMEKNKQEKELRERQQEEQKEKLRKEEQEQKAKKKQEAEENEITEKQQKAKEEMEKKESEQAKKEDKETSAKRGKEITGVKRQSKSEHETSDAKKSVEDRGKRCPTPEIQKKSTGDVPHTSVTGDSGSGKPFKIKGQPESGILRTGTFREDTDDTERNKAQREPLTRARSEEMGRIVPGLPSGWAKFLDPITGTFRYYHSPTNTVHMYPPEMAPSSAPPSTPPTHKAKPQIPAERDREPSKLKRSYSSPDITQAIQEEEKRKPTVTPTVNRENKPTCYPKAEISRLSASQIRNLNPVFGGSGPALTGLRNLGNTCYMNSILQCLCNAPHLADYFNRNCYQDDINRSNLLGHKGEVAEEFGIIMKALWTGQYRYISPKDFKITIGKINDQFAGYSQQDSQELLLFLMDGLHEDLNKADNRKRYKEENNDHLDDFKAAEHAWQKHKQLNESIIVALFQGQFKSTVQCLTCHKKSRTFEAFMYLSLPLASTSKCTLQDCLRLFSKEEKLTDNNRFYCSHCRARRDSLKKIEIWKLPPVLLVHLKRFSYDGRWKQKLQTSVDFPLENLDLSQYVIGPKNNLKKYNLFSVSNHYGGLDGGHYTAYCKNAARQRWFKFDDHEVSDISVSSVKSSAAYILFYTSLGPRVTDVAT
In short: as §1

Measured: log2 ratio of Biotin-Ahx-Ub-VS probe labelling

Cc1cc(C(=O)NC2CCN(C(=O)CCl)CC2)no1
inactive: [1] -0.284 | [2] -0.048 | [3] -0.0545 | [4] -0.0815 | [5] 0.0506 | [6] -0.176 | [7] -0.222 | [8] -0.0431

— the supplement of paper PMC11732987, “Enantioselective OTUD7B fragment discovery through chemoproteomics screening and high-throughput optimisation” (Communications Chemistry, 2025)
